Compound activity (PubChem BioAssay)
Only some compounds are listed: those with a hit (about 3.1% of all), similar ones and a draw of the others.
PAX8 reporter – PAX8 transcriptional activity inhibition; RMG-I TPO-luciferase reporter, SteadyGlo, 24 h; inhibition, % at 12.6 µM; 360,000 tested, 1.2% active; AID 652154;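 active = mean replicate inhibition at least 60% with every replicate also reaching 60%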;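 also: luciferase light reporting Pax8 driven TPO promoter activity; plate controls were median of neutral control wells for no effect and mitoxantrone controls for full effect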
TWEAK-Fn14 inh – blocks TWEAK-Fn14 interaction in a reporter cell assay; TWEAK-stimulated Fn14 reporter cells, luciferase luminescence, 8 h; inhibition, % at 10 µM; 360,000 tested, 2% active; AID 1159606; in the data active = inhibition above about 50%
LMP1 NFkB inh – reduces LMP1-driven NF-kappaB luciferase signal | AID 504558 | LMP1-induced NF-kappaB luciferase reporter cells, luminescence | inhibition, % at 12.5 µM | 350,000 tested, 0.69% active; in the data active = inhibition above about 41%;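 also: 0% = neutral control wells and 100% = reference inhibitor control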
EWS-Fli inh – EWS/Fli transcriptional activity inhibition; A673 NR0B1-luciferase reporter, viability-normalised; inhibition, % at 12.6 µM; 350,000 tested, 0.67% active; AID 651661;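 active = mean inhibition of at least 50% after viability correction, with every replicate also passing that limit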;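 also: firefly luciferase signal divided by Alamar Blue viability fluorescence both relative to DMSO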
LGR2 antag – inhibitors of bursicon-induced Drosophila LGR2 receptor cAMP signaling | HEK293 LGR2, CRE-luciferase, bursicon-stimulated, 4 h | inhibition, % at 9.99 µM | 380,000 tested, 0.35% active | AID 720647;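 active = drop in luminescence signal, shown as inhibition above about 50% in the replicate tests, limit read from the data, passing the limit was not always enough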;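 also: agonist challenge used bursicon conditioned medium at about half maximal strength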
TROY NFkB inh – inhibitors of TROY-dependent NF-kB signaling; inhibition, % at 10 µM; AID 1347056; Q293 LMP1-TROYcd NF-kB luciferase reporter, 4 h; 360,000 tested, 0.98% active;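 active = compounds whose plate-normalised and pattern-corrected inhibition of the luciferase reporter signal at the single screening dose is 50% or more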
* marks the source's active call; other numbers are inactive results; . = no result given; ! = not confirmed by another sample.

SMILES | PAX8 reporter | TWEAK-Fn14 inh | LMP1 NFkB inh | EWS-Fli inh | LGR2 antag | TROY NFkB inh
COc1cccc(C2=Cc3ccc(F)cc3C(CC(C)=O)N2c2ccc(C#CC3(O)CCCCC3)cc2)c1 (stereo not drawn) | 32 | 65* | . | 45 | -19 | -4
CCOC(=O)c1c(C)nn(-c2ccc(NC(=O)/C=C/C(=O)O)cc2)c1C | 18 | 61* | 14 | 48 | . | 45
CN(C)C(=O)c1ccc(-c2ccc([C@@H]3[C@@H](C#N)N(C(=O)Nc4ccccc4F)[C@H]3CO)cc2)cc1 | -9 | . | . | -4 | -12 | .
C[C@@H]1CN([C@H](C)CO)C(=O)c2cc(NC(=O)Nc3ccc4c(c3)OCO4)ccc2O[C@@H]1CN(C)C(=O)Nc1ccccc1 | -22 | . | . | -8 | -11 | .
c1coc(CN(Cc2ccco2)c2ncnc3c2oc2ccccc23)c1 | . | 66* | 5 | . | . | 18
C[C@@H]1CN([C@H](C)CO)C(=O)c2cccc(N(C)C)c2O[C@H]1CN(C)S(=O)(=O)c1ccc(Cl)cc1 | -3 | . | . | 0 | 12 | .
O=C(C[C@@H]1C[C@@H]2c3cc(NS(=O)(=O)c4ccc(F)cc4)ccc3O[C@@H]2[C@H](CO)O1)NCc1cccc(F)c1 | 0 | . | . | 4 | -13 | .
Cc1ccc(S(=O)(=O)Nc2ccc3c(c2)C(=O)N([C@H](C)CO)C[C@@H](C)[C@@H](CN(C)S(=O)(=O)c2ccc(C)cc2)OCCCC[C@H](C)O3)cc1 | -27 | . | . | 6 | -1 | .
CCOC(=O)c1nc(NCc2ccccc2F)c2ccccc2n1 | -12 | 5 | 77* | 3 | -20 | -9
COC(=O)[C@@]1(Sc2ccc(C)cc2)CC(=O)N(C(=O)CCc2ccccc2)[C@@H]1c1ccccc1 | -12 | 4 | . | 9 | 8 | 1
CC(C)NC(=O)[C@@]1(C)c2ccccc2C(=O)N(Cc2cc(C(F)(F)F)cc(C(F)(F)F)c2)[C@H]1c1ccc(CO)cc1 | -23 | . | . | 4 | . | .
O=C(COc1ccc(Cl)cc1Cl)Nc1ccccn1 | . | 108* | 64* | 60* | 100* | 89*
COCC(=O)Nc1ccc2c(c1)C(=O)N(C)C[C@@H](OC)[C@@H](C)CN(Cc1ccccc1OC)[C@@H](C)CO2 | . | . | . | -1 | 16 | .
CCC(=O)N[C@H]1CC[C@H](CCn2cc(CN(C)C)nn2)O[C@@H]1CO | -7 | . | . | 5 | 19 | .
COc1ccc(CNc2ccc(N3CCOCC3)cc2)cc1 | -53 | -8 | -3 | -34 | 1 | 13
O=[N+]([O-])c1ccc(N/N=C/c2cccc(O)c2)cc1 | -102 | -69 | 9 | -128 | -125 | 51*
Cc1ccc(-c2nc3cccnc3o2)cc1NC(=O)COc1ccc(C(C)(C)C)cc1 | . | 59* | 81* | . | . | 55*
C[C@H](CO)N1C[C@H](C)[C@@H](CN(C)C(=O)NC2CCCCC2)OCCCC[C@H](C)Oc2ccc(NS(=O)(=O)c3cccs3)cc2C1=O | 10 | . | . | 7 | 15 | .
COc1cc(C2C(C#N)=C(N)Oc3cc4c(cc32)OCO4)cc(OC)c1OC (stereo not drawn) | 96* | -2 | 7 | 62* | 3 | 28
CC(OC(=O)c1cc(Br)ccc1O)C(=O)Nc1ccc(S(=O)(=O)N2CCCC2)cc1 (stereo not drawn) | 38 | 60* | 1 | 1 | 19 | 60*
O=C(Cn1ncc(Cl)c(Cl)c1=O)N1CCc2ccccc21 | 66* | 101* | 13 | 54* | 70* | 13
C[C@@H]1CN([C@H](C)CO)C(=O)Cc2cc(NC(=O)c3ccncc3)ccc2O[C@@H]1CN(C)S(=O)(=O)c1cccs1 | . | . | . | -16 | 16 | .
C=C1CC(Cn2cc(Br)c(=O)[nH]c2=O)(c2ccc(-c3ccccc3)cc2)OC1=O (stereo not drawn) | 99* | 83* | 17 | 53* | 76* | 49
C[C@@H]1CCCCO[C@H](CN(C)C(=O)c2ccccc2)[C@H](C)CN([C@@H](C)CO)C(=O)c2cc(NC(=O)Nc3ccc(C(F)(F)F)cc3)ccc2O1 | 87* | . | . | 10 | 0 | .
O=C(CN1CCN(c2ncc(C(F)(F)F)cc2Cl)CC1)NCCNc1ncc(C(F)(F)F)cc1Cl | . | 76* | 2 | . | . | .
SMILES | PAX8 reporter | TWEAK-Fn14 inh | LMP1 NFkB inh | EWS-Fli inh | LGR2 antag | TROY NFkB inh
O=C(Nc1cc(Sc2nc3ccccc3s2)cc([N+](=O)[O-])c1)c1cccc(F)c1F | -25 | 58* | 8 | . | -3 | 24
COc1ccccc1C(=O)NC(=S)Nc1ccc(N2CCOCC2)c(Cl)c1 | -15 | -9 | 6 | -18 | -2 | 52*
Cc1ccc(N2CCCCn3c2nc2c3c(=O)n(CC(=O)O)c(=O)n2C)cc1 | . | -7 | 56* | . | -1 | -13
CC(C)CC#Cc1ccc2c(c1)O[C@@H](CN(C)S(=O)(=O)c1ccc(F)cc1)[C@H](C)CN([C@@H](C)CO)S2(=O)=O | 81* | . | . | 27 | 5 | .
C[C@H](CO)N1C[C@H](C)[C@@H](CN(C)S(=O)(=O)c2ccc(F)cc2)Oc2cc(C#Cc3ccncc3)ccc2S1(=O)=O | . | . | . | -6 | -6 | .
O=C(Nc1ccc(/C=C/c2nc3ccccc3o2)cc1)c1c(F)cccc1F | . | 38 | -22 | . | . | 59*
COc1ccc(-c2cnc3c(c2)C(=O)N([C@H](C)CO)C[C@H](C)[C@H](CN(C)Cc2cccnc2)O3)cc1 | . | . | . | 5 | 2 | .
CC(C(=O)N=Nc1c(O)[nH]c2ccccc12)n1cnc2ccccc2c1=O (stereo not drawn) | 8 | 6 | 61* | . | 17 | 23
CCOC(=O)c1c(N2C(=O)Nc3cc(Cl)c(Cl)cc3N2O)sc2c1CCCCC2 | . | 8 | 4 | . | . | 53*
C[C@@H]1CN([C@H](C)CO)C(=O)c2cc(C#CC3CC3)cnc2O[C@@H]1CN(C)C(=O)C1CCCCC1 | . | . | . | -5 | 6 | .
Cn1c(N)c(C(=O)CSc2nn(-c3ccccc3)c(=S)s2)c(=O)n(C)c1=O | 1 | 54* | 16 | 8 | 8 | 58*
O=C(Nn1c(SCc2cccc([N+](=O)[O-])c2)nc2ccccc2c1=O)c1ccccc1 | -75 | -26 | -16 | . | -47 | 14
COC(=O)c1cn[nH]c1NC(=S)Nc1ccc(C)cc1Cl | . | 66* | -71 | . | . | 73*
CCN1C(=O)Nc2cccc3cccc1c23 | -40 | 31 | 14 | 43 | 6 | 4
COc1cc(/C=C2/C(=O)c3cccc([N+](=O)[O-])c3C2=O)c(Br)cc1O | -7 | 57* | -14 | -14 | -3 | 28
C[C@@H]1CN([C@H](C)CO)C(=O)c2cc(NS(=O)(=O)c3cn(C)cn3)ccc2O[C@H]1CN(C)CC1CCCCC1 | . | . | . | 2 | -6 | .
COc1ccc(-c2ccc3oc(-c4ccc(OC)cc4)c(-c4ccc(OC)cc4)c3c2)cc1 | -8 | -2 | -2 | 13 | 13 | -9
COc1ccc(C(=O)/C=C/C(=O)N(Cc2ccc(F)cc2)C(C(=O)NC2CCCCC2)c2ccncc2)c(O)c1 (stereo not drawn) | . | 17 | -10 | . | . | 8
